Shown are actives, neighbours in structure and some others; about 1.1% of the full set was active somewhere.
VACV mCherry inh = inhibitors of vaccinia virus infection (mCherry reporter signal) | Vaccinia virus mCherry reporter infection, fluorescence | hit rate 0.63% among 310,000 | Potency, µM (series often up to 36.5 µM), usual class: inhibitors | AID 720579; calls by dose curve; tested in A549 cells; further: nearly all actives have a fitted effect of over 35% in size
AmpC inh no detg = inhibitors of E. coli AmpC beta-lactamase without detergent | hit rate 0.52% among 330,000 | AID 485341 | P00811 | AmpC nitrocefin hydrolysis, absorbance 480 nm, 0.0001% Triton | Potency, µM (top dose mostly 57.1 µM), most hits filed as inhibitors; further: nearly all actives have a fitted effect of over 20% in size
Target sequence (P00811 whole entry, looked up): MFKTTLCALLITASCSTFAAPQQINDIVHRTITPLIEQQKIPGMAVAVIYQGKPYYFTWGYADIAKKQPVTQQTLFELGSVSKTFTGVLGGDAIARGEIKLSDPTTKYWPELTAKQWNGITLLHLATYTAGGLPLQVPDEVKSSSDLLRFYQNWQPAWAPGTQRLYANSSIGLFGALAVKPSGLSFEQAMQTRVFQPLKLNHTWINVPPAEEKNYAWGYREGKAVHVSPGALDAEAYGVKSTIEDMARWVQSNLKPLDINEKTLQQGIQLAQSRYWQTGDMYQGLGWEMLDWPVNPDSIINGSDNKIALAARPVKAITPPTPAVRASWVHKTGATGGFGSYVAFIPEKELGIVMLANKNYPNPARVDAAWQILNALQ
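20 mM phosphate pH 7.0 + 0.01% (detergent screen) or 0.0001% Triton X-100; 5.3 nM AmpC reagent; cpd preinc 15 min RT; nitrocefin (800 uM stock) to start; A480 q20 s × 4 min; Activity was normalised to no-enzyme and no-compound control wells.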
Vaccinia Venus = inhibitors of vaccinia virus (Venus reporter). Vaccinia virus Venus reporter expression, fluorescence. Potency, µM (series often up to 36.5 µM), actives largely listed as inhibitors. hit rate 0.46% among 330,000. AID 720580; calls by dose curve; tested in A549 cells; further: nearly all actives have a fitted effect of over 30% in size
AmpC inh detg = inhibitors of E. coli AmpC beta-lactamase with detergent. hit rate 0.041% among 370,000. AID 485294. Potency, µM (titrated, usually from 114 µM), usual class: inhibitors. P00811. AmpC hydrolysis of nitrocefin, absorbance 480 nm, 0.01% Triton; further: nearly all actives have a fitted effect of over 25% in size
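AmpC (5.3 nM in the dispensed reagent) in 20 mM phosphate pH 7.0 with 0.01% (detergent screen) or 0.0001% Triton X-100 was preincubated with compounds for 15 min at room temperature. Nitrocefin was then added from an 800 uM solution, and hydrolysis was followed at 480 nm.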
Numbers stand for hits; ! = not active in a repeat; [ ] = another dose, or the depositor's remark. Unless noted, the call rests on the fitted dose curve; in most records, active means well fitted curve in the direction sought with a large enough effect; inconclusive means small, poorly fitted or top-dose-only effect, or another doubt; inactive means no such curve, though single readings can be large; an effect the other way counts as inactive or inconclusive.

O=c1c2[nH]c3ccc(F)cc3c2ncn1CCN1CCOCC1 was read as VACV mCherry inh inactive, AmpC inh no detg inactive, Vaccinia Venus inactive and AmpC inh detg inconclusive.
CCOC(=O)CS(=O)(=O)c1nc(-c2ccccc2)cc(C(F)(F)F)n1 was read as AmpC inh no detg inactive, Vaccinia Venus 10µM and AmpC inh detg inactive.
`CC(C)(C)c1csc(N/N=C/c2ccc(O)cc2)n1` gave AmpC inh no detg 10µM and AmpC inh detg inactive.
For O=C1NC(=O)N(Cc2ccco2)C(=O)/C1=C/c1ccc(-c2cccc([N+](=O)[O-])c2)o1 the results were AmpC inh no detg 35µM and AmpC inh detg inconclusive.
Screening O=C(CCCN1C(=O)/C(=C/c2ccccc2Cl)SC1=S)NNC(=O)c1ccccc1Cl returned VACV mCherry inh 11µM, AmpC inh no detg inactive, Vaccinia Venus inconclusive and AmpC inh detg inactive.
CC(=O)c1ccc(NC(=S)NC(NC(=O)c2ccco2)C(Cl)(Cl)Cl)cc1 (stereo unspecified) was read as AmpC inh no detg 13µM, Vaccinia Venus inactive and AmpC inh detg inactive.
Screening CCOC(=O)CCS(=O)(=O)c1nc(-c2ccccc2)cc(C(F)(F)F)n1 returned VACV mCherry inh 11µM, AmpC inh no detg inactive, Vaccinia Venus inconclusive and AmpC inh detg inactive.
Screening COC1=C(Nc2ccc(OC)cc2)C(=O)c2ccccc2C1=O returned VACV mCherry inh inconclusive, AmpC inh no detg inactive, Vaccinia Venus inconclusive and AmpC inh detg inactive.
`CCC1(C2CCN(C(=O)c3cc(F)ccc3F)CC2)NC(=O)N(CCc2scnc2C)C1=O` (stereo unspecified) gave VACV mCherry inh inactive and Vaccinia Venus inactive.
For C(=C\c1ccc2ccccc2n1)/c1ccccc1 the results were VACV mCherry inh 5µM, AmpC inh no detg inactive, Vaccinia Venus inconclusive and AmpC inh detg inactive.
Cc1ccnc2ccc3ccccc3c12 was read as VACV mCherry inh inactive and Vaccinia Venus inactive.
For CCOC(=O)c1c(-c2cccc3ccccc23)csc1NC(=O)C1C2CCC(O2)C1C(=O)O (stereo unspecified) the results were VACV mCherry inh inactive, AmpC inh no detg inactive, Vaccinia Venus inactive and AmpC inh detg inactive.
CC(Sc1ncnc2sccc12)C(=O)Nc1ccc(S(=O)(=O)N2CCOCC2)cc1 (stereo unspecified) was read as VACV mCherry inh 16µM and Vaccinia Venus inconclusive.
`Cn1nnnc1Sc1ncnc2scc(-c3ccc(F)cc3)c12` gave VACV mCherry inh 10µM, AmpC inh no detg inactive, Vaccinia Venus inconclusive and AmpC inh detg inactive.
CCc1ccccc1N1CC23C=CC(O2)C(C(=O)O)C3C1=O (stereo unspecified) was read as VACV mCherry inh inactive, AmpC inh no detg 3.5µM, Vaccinia Venus inactive and AmpC inh detg inactive.
For CSC1SCC2C(=O)N(C)C(C(C)C)C(=O)OCC(NC(=O)c3cnc4ccccc4n3)C(=O)NC(C)C(=O)N(C)C1C(=O)N(C)C(C(C)C)C(=O)OCC(NC(=O)c1cnc3ccccc3n1)C(=O)NC(C)C(=O)N2C (stereo unspecified) the results were VACV mCherry inh inconclusive and Vaccinia Venus 0.0035µM.
COc1ccccc1COCC(O)CNCC1(N2CCCCC2)CCCCC1 (stereo unspecified) was read as AmpC inh no detg 0.14µM and AmpC inh detg inactive.
`Cc1c(C(=O)N2CCCCCC2)sc2ncnc(NCC3CCCO3)c12` (stereo unspecified) gave VACV mCherry inh inactive and Vaccinia Venus inactive.
`CC(=O)NC(c1ccccc1)c1cc(Cl)c2cccnc2c1O` (stereo unspecified) gave VACV mCherry inh inconclusive, AmpC inh no detg inactive, Vaccinia Venus inconclusive and AmpC inh detg inactive.
`O=C(Nc1ccc(S(=O)(=O)Nc2nccs2)cc1)c1ccc(S(=O)(=O)N2CCOCC2)cc1` gave VACV mCherry inh inactive, AmpC inh no detg inactive, Vaccinia Venus inactive and AmpC inh detg inactive.
`O=[N+]([O-])c1ccc(O)c2cccnc12` gave VACV mCherry inh inactive, AmpC inh no detg inactive, Vaccinia Venus inactive and AmpC inh detg inactive.
For Cc1cc(C(=O)CSc2nncs2)c(C)n1-c1ccc2c(c1)OCO2 the results were VACV mCherry inh inactive, AmpC inh no detg 0.282µM, Vaccinia Venus inactive and AmpC inh detg inconclusive.
Screening COC(=O)c1c(NC(=O)COC(=O)c2ccc(NC(=O)CC#N)cc2)sc2c1CCCCC2 returned VACV mCherry inh inactive, AmpC inh no detg 32µM, Vaccinia Venus inactive and AmpC inh detg inactive.
`CN=c1c([N+](=O)[O-])nn(-c2ccc3c(c2)OCCO3)n1O` gave VACV mCherry inh 13µM, AmpC inh no detg inactive, Vaccinia Venus inconclusive and AmpC inh detg inactive.
CCC1(OC(=O)CN)C(=O)OCc2c1cc1n(c2=O)Cc2cc3ccccc3nc2-1 (stereo unspecified) was read as VACV mCherry inh 7.1µM, AmpC inh no detg inactive, Vaccinia Venus inconclusive and AmpC inh detg inactive.
Screening Cc1ccc(S(=O)(=O)/C(C#N)=C/c2c[nH]c3ccccc23)cc1 returned VACV mCherry inh inactive, AmpC inh no detg 18µM, Vaccinia Venus inactive and AmpC inh detg inactive.
For COc1cccc(/C=C2\SC(=S)N(CCC(=O)NCCc3ccc(O)cc3)C2=O)c1 the results were VACV mCherry inh 11µM, AmpC inh no detg inactive, Vaccinia Venus inconclusive and AmpC inh detg inactive.
`COc1ccccc1C(=O)N[C@@H]1c2ccccc2C2(CCN(Cc3ccc4c(c3)OCO4)CC2)[C@H]1O` gave VACV mCherry inh inactive and Vaccinia Venus inactive.
`CCOC(=O)NCc1ccc2[nH]c(C)cc2c1` gave VACV mCherry inh inconclusive, AmpC inh no detg inactive, Vaccinia Venus inactive and AmpC inh detg inconclusive.
Screening O=C(NC(NC(=S)Nc1ccc(Cl)cc1)C(Cl)(Cl)Cl)c1ccco1 (stereo unspecified) returned VACV mCherry inh inconclusive, AmpC inh no detg inconclusive, Vaccinia Venus inactive and AmpC inh detg inactive.
Cc1cc[n+](CC#N)cc1 was read as VACV mCherry inh inactive and Vaccinia Venus inactive.
Screening NS(=O)(=O)c1ccc(-c2ccc(C=C3C(=O)c4ccccc4C3=O)o2)cc1 returned VACV mCherry inh inactive, AmpC inh no detg inactive, Vaccinia Venus inactive and AmpC inh detg inconclusive.
CCC1CN(CC(=O)NCc2ccc3c(c2)OCO3)Cc2ccc(Cl)cc2O1 (stereo unspecified) was read as VACV mCherry inh inactive and Vaccinia Venus inactive.
`Cc1cccc(NS(=O)(=O)c2cc(C(=O)OCC(=O)Nc3cc(C)on3)ccc2C)c1` gave AmpC inh no detg inactive and AmpC inh detg inactive.
For COc1cccc(C(=O)N/N=C(/c2ccccc2)c2ccccn2)c1 the results were VACV mCherry inh 2µM, AmpC inh no detg inactive, Vaccinia Venus inconclusive and AmpC inh detg inactive.
For Cc1ccc(NCCN(C)C)c2c(=O)c3cc(O)ccc3sc12 the results were VACV mCherry inh 1.4µM and Vaccinia Venus inconclusive.
Screening O=C1C=C(c2ccccc2)C[C@H](c2cccs2)[C@H]1n1nnc([N+](=O)[O-])n1 returned VACV mCherry inh 14.1µM, AmpC inh no detg inactive, Vaccinia Venus inconclusive and AmpC inh detg inactive.
For CCCn1c(SCC(=O)c2cc(C)n(-c3ccc4c(c3)OCO4)c2C)n[nH]c1=O the results were VACV mCherry inh inactive, AmpC inh no detg inactive, Vaccinia Venus inactive and AmpC inh detg inactive.
For COc1ccc(C2(C(=O)NCC3Cc4cccc(-c5nc(C)cnc5C)c4O3)CCCC2)cc1 (stereo unspecified) the results were VACV mCherry inh inactive and Vaccinia Venus inactive.
